Test results published in PubChem BioAssay (NCI).
About 79,000 compounds went through this panel and 15% of them were active in at least one assay; those are over-represented in the sample as a whole. No stated cut-off is given here; in the data, active means growth inhibition above about 70%; inactive means the rest.

What was measured:
[1] = NCI Yeast Anticancer Drug Screen. Data for the rad50 strain (AID 155);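 further: 0% = growth of vehicle-only cultures of the same strain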; conditions: S. cerevisiae rad50 strain growth inhibition; at 50.0 µM; hits give high values
Procedure, shortened: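 Relative growth inhibition (compound vs vehicle) was measured in yeast with a defined repair-gene alteration.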

[2] = NCI Yeast Anticancer Drug Screen. Data for the mec2-1 strain (AID 157); conditions: S. cerevisiae mec2-1 strain, at 50.0 µM, hits give high values
Procedure, shortened: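 Readout is yeast growth inhibition, normalised to vehicle-treated controls, in the mec2-1 strain exposed to compound.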

[3] = NCI Yeast Anticancer Drug Screen. Data for the sgs1 mgt1 strain (AID 161);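 further: 0% = growth of cultures given vehicle only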; conditions: S. cerevisiae sgs1 mgt1 strain, at 50.0 µM, hits give high values
Procedure, shortened: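 Growth of a repair-deficient yeast mutant was monitored after compound treatment and expressed as inhibition relative to vehicle-treated cultures.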

[4] = NCI Yeast Anticancer Drug Screen. Data for the cln2 rad14 strain (AID 165);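 further: 0% = growth equal to vehicle treated cultures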; conditions: S. cerevisiae cln2 rad14 strain, at 50.0 µM, hits give high values
Procedure, shortened: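 Relative to vehicle controls, growth inhibition of compound-treated cln2 rad14 yeast was recorded.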

[5] = NCI Yeast Anticancer Drug Screen. Data for the bub3 strain (AID 167); conditions: S. cerevisiae bub3 mutant strain, at 50.0 µM, hits give high values
Procedure, shortened: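 Screening used yeast with an engineered genetic alteration affecting cell cycle control. Compound-exposed cultures were compared with vehicle cultures, and reduced growth was taken as inhibition.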

[6] = NCI Yeast Anticancer Drug Screen. Data for the mlh1 rad18 strain (AID 175); conditions: S. cerevisiae mlh1 rad18 strain growth inhibition; at 50.0 µM; hits give high values
Procedure, shortened: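 Test agents were incubated with a yeast strain of defined genotype (DNA damage repair defect). Inhibition of growth was derived by comparison with vehicle-exposed cultures.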

Measured: growth inhibition

CC(NC(=O)C(N)CC(=O)O)C(=O)OC12CC3CC(CC(C3)C1)C2 (stereo unspecified)
inactive: [1] -55.5% | [2] -62.4% | [3] -22.6% | [4] -0.95% | [5] 12.7% | [6] -10.8%

C=Cc1c(Cl)cccc1Cl
inactive: [1] 0.25% | [2] -8.85% | [3] -5.55% | [4] 3.5% | [5] -18.6% | [6] -11.3%

CC(=O)OC1CC2CC3C(C)CCC3(C2(C)C)C1(C)O (stereo unspecified)
inactive: [1] -12.9% | [2] -0.25% | [3] -0.7% | [4] 0.7% | [5] 11.4% | [6] -11.5%

Cc1nnc2cc(C(=O)O)c3ccccc3n2c1=O
inactive: [1] -28.6% | [2] -30.6% | [3] -13.4% | [4] -30.6% | [5] -20.1% | [6] -31.8%

CC(C)([NH-])C[NH-].O=C(O)CCO.[Pt+2]
inactive: [1] 27.8% | [2] -8.8% | [3] -2.8% | [4] 17.6% | [5] 8.65% | [6] 14.2%

CC1(C)CC(=O)C(C(c2ccc3c(c2)CCC3)C2C(=O)CC(C)(C)CC2=O)C(=O)C1
inactive: [1] -18.1% | [2] -27.9% | [3] -31.1% | [4] 23.9% | [5] -26.3% | [6] -21.4%

O=C(Nc1ccccc1CCl)Nc1ccccc1CCl
inactive: [1] -30.9% | [2] -26.4% | [3] -15.8% | [4] 0.7% | [5] -23.2% | [6] -28.8%

CN(C)c1ccc(/C=N/NC(=O)c2ccccc2NC(=O)c2ccccc2)cc1
inactive: [1] -1.65% | [2] -20.3% | [3] -11.6% | [4] -19.8% | [5] 14.9% | [6] 3.4%

CCN1CCCC(SC(=O)C(O)(c2ccccc2)c2ccccc2)C1 (stereo unspecified)
inactive: [1] -16.6% | [2] -5.75% | [3] -22.1% | [4] -15.2% | [5] -4.15% | [6] 0.15%

NCC1OC(n2cnc3c(N)ncnc32)CC1O (stereo unspecified)
inactive: [1] -16.1% | [2] -2.75% | [3] -17.8% | [4] 0.65% | [5] -28.6% | [6] -7.85%

CCOCCOC(=O)c1ccc(C(N)=NC2CCCCC2)cc1
inactive: [1] 0.05% | [2] -2.4% | [3] 3.75% | [4] -4.1% | [5] 0.1% | [6] -1.4%

CCOC(=O)c1[nH]n(-c2ccccc2)c(=O)c1/C=N/C(=S)Nc1ccccc1
inactive: [1] -22.3% | [2] -10.6% | [3] -16.6% | [4] -11.8% | [5] -21.3% | [6] -7.85%

CCOC(=O)/C=C/n1c2ccccc2c(=O)c2cc(OC)ccc21
inactive: [1] -3.25% | [2] -13.6% | [3] -18.8% | [4] 3.6% | [5] -8.95% | [6] -2.4%

CC(C)N(CC(c1ccccc1)C(C)(O)c1ccccc1)C(C)C (stereo unspecified)
inactive: [1] -10.1% | [2] 15.7% | [3] -7.55% | [4] 4.2% | [5] 26.7% | [6] -21.1%

Cc1ccc(C)c2c1C1CCCCC3(OCCCO3)C21O (stereo unspecified)
inactive: [1] -4.2% | [2] -6.3% | [3] -44.2% | [4] -6.9% | [5] -24.2% | [6] -0.85%

Oc1c(Br)cc(Br)cc1/C=C/NC(=S)NC1CC2CC1C1C=CCC21 (stereo unspecified)
inactive: [1] 28.2% | [2] 32.1% | [3] 10.6% | [4] -6.15% | [5] 5.15% | [6] 55.9%

COc1ccc(C2CC(=O)N(c3nccc(C)n3)C(=O)C2)cc1
inactive: [1] 13.5% | [2] 14.4% | [3] 15.9% | [4] -19.1% | [5] -16.5% | [6] 14.2%

CCOC(=O)c1cnc2cc3c(cc2c1Nc1cccc(C(F)(F)F)c1)OCO3
inactive: [1] 5.95% | [2] -8.85% | [3] -9.5% | [4] -6.45% | [5] -2.75% | [6] -11.6%

N#CC1=CNc2ccccc2N=C1N
inactive: [1] 8.55% | [2] -4.75% | [3] 28.4% | [4] 8.55% | [5] 28.2% | [6] 24.1%

CC(C)(C)OC(=O)C1=C2C=C(O)C=CC2(C)N(Cc2ccccc2)C1=N (stereo unspecified)
inactive: [1] -23.9% | [2] -55.5% | [3] -36% | [4] -36.2% | [5] -24.6% | [6] -50.2%

CCCCCCCCCCCCCCCCN=C1C=Cc2ccccc2C1=NCCCCCCCCCCCCCCCC
inactive: [1] -0.45% | [2] 6.4% | [3] 11.6% | [4] 11.6% | [5] 5.95% | [6] 4.4%

CCN(CC)CCC(=O)O
inactive: [1] -13.4% | [2] -19.4% | [3] -7% | [4] 5.95% | [5] -10.7% | [6] -5.2%

Nc1ccc(I)cc1
inactive: [1] -10.8% | [2] -4.05% | [3] -34.6% | [4] -20.8% | [5] -23.2% | [6] -22.1%

CC(C)=CCNc1ncnc2c1c(C#N)cn2C1OC(CO)C(O)C1O (stereo unspecified)
inactive: [1] -1.2% | [2] -23.7% | [3] -23.4% | [4] 15.7% | [5] -17.5% | [6] -5.95%

CCCOCOCCC
inactive: [1] -22.5% | [2] 0.05% | [3] -13.2% | [4] -28.4% | [5] 11.7% | [6] -27.5%

NCCNCCCCCCCCCCCCOS(=O)(=O)O
inactive: [1] -32.8% | [2] -23.6% | [3] -6.35% | [4] -15.3% | [5] -25% | [6] -11.4%

CC(=O)NCCN1CCN(C(C)=O)CC1
inactive: [1] 10.1% | [2] 10.7% | [3] -8.7% | [4] -37% | [5] -13.8% | [6] -15.2%

Cc1cc(C(F)(F)F)cc(-n2nc(NS(=O)(=O)c3cc(C)c(Cl)cc3S)nc2N)n1
inactive: [1] 13.1% | [2] 10.1% | [3] 15.4% | [4] -2.9% | [5] 4.5% | [6] 33.5%

O=C(NC(Cc1c[nH]c2ccccc12)(C(=O)O)C(=O)O)OCc1ccccc1
inactive: [1] 23.1% | [2] 15.1% | [3] 18.7% | [4] 29.1% | [5] 2.1% | [6] 17.8%

CC(=O)OCC1OC(n2cnc([N+](=O)[O-])c2Br)C(OC(C)=O)C1OC(C)=O (stereo unspecified)
inactive: [1] 15.1% | [2] 15.4% | [3] 18.8% | [4] 25.5% | [5] 6.05% | [6] 21.8%

BrC1(C2(Br)N(c3ccccc3)CCN2c2ccccc2)N(c2ccccc2)CCN1c1ccccc1
inactive: [1] 53% | [2] -1.55% | [3] 42.4% | [4] 10.2% | [5] 2% | [6] 11.6%

CCCCCCCCCCCCCCCCCCCCCC(C)C
inactive: [1] -8% | [2] 0.8% | [3] -10.9% | [4] -8.6% | [5] -7.55% | [6] -31.4%

CN(C)c1ccc(/C=N\NC(=S)NCCCN2CCN(CCCNC(=S)N/N=C/c3ccc(N(C)C)cc3)CC2)cc1
inactive: [1] 36.1% | [2] 9.4% | [3] 5.45% | [4] 17.6% | [5] 1.5% | [6] 27.2%

COc1c(C)c(C)c(OC)c(CC(=O)O)c1C
inactive: [1] -3.05% | [2] -0.6% | [3] -3.7% | [4] -34.9% | [5] -17.7% | [6] 4.9%

CC(CCC(=O)O)(CCC(=O)O)[N+](=O)[O-]
inactive: [1] 0.85% | [2] -1.1% | [3] 12.2% | [4] -6.6% | [5] 12.6% | [6] -8.8%

CC(C)CSC(SCC(C)C)C(O)C(O)C(O)CO (stereo unspecified)
inactive: [1] -6.85% | [2] 3% | [3] 5.4% | [4] -35.2% | [5] 10.2% | [6] 6%

CCOCCNCc1ccc(Cl)cc1Cl
inactive: [1] 4% | [2] -1.45% | [3] -5% | [4] 2.85% | [5] 7.8% | [6] -9.7%

C(=Nc1ccc2c(c1)Cc1ccccc1-2)c1ccccn1
inactive: [1] 61.8% | [2] -35.5% | [3] 24.3% | [4] 16.9% | [5] -22.8% | [6] 49.4%

N#CCCC1(CCC#N)CCc2ccccc2C1=O
inactive: [1] 26.6% | [2] 1.2% | [3] 24.6% | [4] 25.9% | [5] 8.1% | [6] 40%

NNC(=O)c1cccc2c1Oc1ccccc1S2
inactive: [1] 21.5% | [2] -12.9% | [3] 10.9% | [4] -63.9% | [5] -11.9% | [6] 25.1%

Cn1c(=O)c2c(n(C)c1=O)n1c(=O)c3ccccc3nc1n2C
inactive: [1] 12.9% | [2] 2.3% | [3] -15.6% | [4] -7.1% | [5] -7.3% | [6] -6.55%
